SNCA viab count – GF-AFC viability counterscreen for inhibitors of alpha-synuclein gene (SNCA) expression; Potency, µM (series often up to 57.1 µM), for the others: top-dose activity change, negative = cytotoxicity, most hits filed as cytotoxic; actives 0.12% (n = 150,000); HEK-293-SNCA-luc viability, GF-AFC fluorescence, 24 h; AID 1671193, 2021;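 further: potency means the concentration at half of the fitted maximal effect; 0% = DMSO-treated cells and -100% = medium-only wells without cells; nearly all actives have a fitted effect of over 30% in size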
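HEK-293-SNCA-luc cells (1500/well) plated 24 h, then exposed 24 h to a dilution series; GF-AFC added 30 min at 37C, fluorescence 405/540 nm; normalised to medium-only and DMSO wells, Hill fit.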
IP6K1 inh – Primary qHTS assay for small molecule inhibitors of Inositol hexaphosphate kinase 1 (IP6K1); AID 1645851, 2021; IP6K1 kinase, ADP-Glo luminescence, 2 h; stronger effect = lower value; Inositol hexakisphosphate kinase 1 (Homo sapiens), Q92551; activity change, % (series mostly up to about 58 µM); actives 0.81% (n = 140,000); in the data active means activity change below about -25%; further: on the % scale 0 is the no-effect control and ±100 the full control effect
Target sequence (Q92551 whole entry, looked up): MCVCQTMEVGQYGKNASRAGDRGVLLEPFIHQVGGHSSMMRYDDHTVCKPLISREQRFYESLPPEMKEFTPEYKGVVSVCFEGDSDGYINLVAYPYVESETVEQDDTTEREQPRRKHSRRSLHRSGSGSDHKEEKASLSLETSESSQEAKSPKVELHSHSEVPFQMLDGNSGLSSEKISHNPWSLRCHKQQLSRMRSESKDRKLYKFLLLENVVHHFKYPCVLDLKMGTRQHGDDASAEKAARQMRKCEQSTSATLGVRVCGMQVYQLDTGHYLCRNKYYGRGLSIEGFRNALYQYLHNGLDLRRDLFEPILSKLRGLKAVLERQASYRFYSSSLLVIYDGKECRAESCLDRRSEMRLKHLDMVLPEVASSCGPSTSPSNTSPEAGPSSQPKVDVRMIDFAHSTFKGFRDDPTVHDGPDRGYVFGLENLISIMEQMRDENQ
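ADP-Glo luminescence measures ADP made by human IP6K1 during a 2 h RT reaction with ATP/IP6 (mix at 1.3 mM/130 uM); top library doses 57.5 and 19.1 uM final.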
KDM5B inhibitor – Primary screen for KDM5B Histone Demethylases FDH-coupled qHTS; Lysine-specific demethylase 5B (Homo sapiens), Q9UGL1; actives 2.6% (n = 220,000); KDM5B demethylase, FDH-coupled NADH fluorescence (FDH is formaldehyde dehydrogenase); Potency, µM (highest dose often 57.7 µM), most hits filed as inhibitors; further: potency means the concentration at half of the fitted maximal effect; 0% is about no effect; nearly all actives have a fitted effect of over 70% in size
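Compound dilutions met 200 nM (final) KDM5BΔAP for 10 min at room temperature before substrate addition. The substrate mix held 12.5 µM H3K4me3 with cofactors 25 µM α-ketoglutarate and 50 µM Fe²⁺. NADH signal gain over 30 min defined activity.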
SNCA expr inhib – Primary qHTS assay for inhibitors of alpha-synuclein gene (SNCA) expression. actives 0.17% (n = 140,000). Potency, µM (titrated, usually from 57.2 µM), without a hit: at the highest dose activity change, negative = inhibition, most hits filed as inhibitors. AID 1671194, 2021. HEK-293 SNCA-luciferase knock-in, luminescence, 24 h;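 further: potency means the concentration at half of the fitted maximal effect; plate controls were DMSO cells for no effect and cell-free wells for full effect; nearly all actives have a fitted effect of over 45% in size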
An asterisk follows results filed as active; i = inactive; ? = inconclusive; · = no result shown; ! = not active in a repeat; [ ] = dose if it differs, or a comment. The list is not random: actives were taken first. Their share in the collection is about 2.8%. Unless noted, the call rests on the fitted dose curve; in most records, active means well fitted curve in the direction sought with a large enough effect; inconclusive means small, poorly fitted or top-dose-only effect, or another doubt; inactive means no such curve, though single readings can be large; an effect the other way counts as inactive or inconclusive.

SMILES	SNCA viab count	IP6K1 inh	KDM5B inhibitor	SNCA expr inhib
CCNc1ncc(C(=O)N[C@H](C2CCNCC2)C2CC(O)C2)cn1 (some centres not stated)	-3%	7	28µM*	-2%
Fc1cccc(-c2cnc(Nc3ccc(N4CCOCC4)cc3)c3c2CCO3)c1	1%[87.6 µM]	-13	32µM*	17%[87.6 µM]
CC(C)(C)CC(=O)N1CCN2C(=O)c3cc(-c4ccccc4)ccc3NC(=O)[C@H]2C1	-4%[87.6 µM]	2	32µM*	-25%[87.6 µM]
COc1ccccc1Nc1ccnc(N2CCN(C(=O)NC3CCCC3)CC2)n1	-17%	12	·	-22%
Cc1ccc(CNC(=O)Nc2cccc(-c3ccc(N4CCOCC4)nn3)c2)cc1	-1%	-13	i	-5%
O=c1c2nc(N3CCC(c4ccccc4)CC3)ccc2ncn1C1CC1	-6%[87.6 µM]	3	35µM*	1%[87.6 µM]
COCCN1CCC(CNc2nccc(-c3ccccn3)n2)C1 (configuration not stated)	10%	47	28µM*	12%
C=C(C)C(=O)O[C@H]1C[C@@](C)(O)C2(O)CCC(C)(/C=C3/OC(=O)C(COC)=C31)O2 (some centres not stated)	15µM*	2	·	·
CCCN(Cc1ccncc1)C(=O)c1cnc(-c2ccccn2)[nH]c1=O	-26%	0	10µM*	?
COc1ccc(C(=O)NCc2nnc3ccc(-c4ccc(Cl)cc4)nn23)c(C)c1	1%	12	25µM*	-9%
CC(Sc1ncccn1)C(=O)c1ccc(F)cc1 (configuration not stated)	·	·	i	·
COc1ccc(C(=O)N[C@H]2CO[C@H]3[C@@H]2OC[C@@H]3Nc2nccc(-c3cccs3)n2)cc1	?	-8	?	22%
Cc1cccc(N2CCN(C(=O)c3noc(-c4ccc5c(c4)OCO5)n3)CC2)c1	11%	3	?	46%
CN(c1cc(=O)c2ccnc(-c3ccc(F)c(Cl)c3)c2o1)C1CCOCC1	-1%[87.6 µM]	-1	35µM*	-12%[87.6 µM]
O=C(O)c1ccc(-c2ccc(N3CCCCCC3)nc2)cc1	-7%	-12	?	51%
Cc1ccc(-c2csc3ncnc(Sc4nnc(C)s4)c23)cc1	·	·	i	·
CCN1/C(=C/C=C2/SC(=Nc3cccc4ncccc34)N(C)C2=O)Sc2ccccc21	·	·	i	·
CNC(=O)C1(C)CN(Cc2ccccc2)Cc2ccc(N3CCOCC3)nc21 (configuration not stated)	-6%[87.6 µM]	2	35µM*	-1%[87.6 µM]
O=C(c1ccco1)N1CC[C@@H]2[C@@H](CCC(=O)N2CCc2ccccn2)C1	-2%	-7	i	-28%
Cc1ccc(C(=O)N2CCC(OC3CCN(C)CC3)CC2)s1	5%	11	i	1%
CC(=O)N1C[C@H](NC(=O)c2cc3c(n(C)c2=O)CCCC3)[C@@H](C2CC2)C1	9%	20	28µM*	1%
O=C(c1cc(F)ccc1F)N1CCC2(CC1)N=C(c1ccc(Cl)cc1)NO2	2%	-2	22µM*	-2%
CC(=O)N[C@@H]1[C@H](O[C@@H]2c3ccc(c(Cl)c3)Oc3cc4cc(c3O[C@H]3O[C@H](CO)[C@@H](O)[C@H](O)[C@H]3NC(=O)CCCCCCCC(C)C)Oc3ccc(cc3Cl)C[C@H]3NC(=O)[C@H](N)c5ccc(O)c(c5)Oc5cc(O)cc(c5)[C@H](NC3=O)C(=O)N[C@H]4C(=O)N[C@H]3C(=O)N[C@@H]2C(=O)N[C@@H](C(=O)O)c2cc(O)cc(O[C@H]4O[C@H](CO)[C@@H](O)[C@H](O)[C@H]4O)c2-c2cc3ccc2O)O[C@H](CO)[C@@H](O)[C@@H]1O	1%	·	·	16%
O=C(NC1CCN(c2cc(-c3cccs3)[nH]n2)C1)c1ccccc1Br (configuration not stated)	-10%	-3	25µM*	10%
Cc1noc(C)c1-c1cc2cc(CO)oc2c(N2CCS(=O)(=O)CC2)n1	-4%[87.6 µM]	10	35µM*	24%[87.6 µM]
SMILES	SNCA viab count	IP6K1 inh	KDM5B inhibitor	SNCA expr inhib
Cn1ccc(C(=O)N[C@@H]2COCC[C@@H]2OCc2cscn2)cc1=O	2%	-2	28µM*	-14%
O=C(NCC(F)F)c1ccc2nnc(C3CCOCC3)n2c1	·	0	·	·
CC[C@@H]1C(=O)N(C)c2cnc(Nc3ccc(C(=O)NC4CCC(N5CCN(CC6CC6)CC5)CC4)cc3OC)nc2N1C(C)C (some centres not stated)	30µM*!	-2	·	43%
COCCNC(=O)c1cc(C2CC2)nc2c1c(C1CCCN1)nn2C (configuration not stated)	1%	4	79µM*	0%
O=C(Nc1ccccc1F)C1CCCN(Cc2cccc(-c3cccs3)c2)C1 (configuration not stated)	·	11	·	·
CC1CCN(C(=O)CCC[C@H]2NC[C@@H]3C[C@H]2CN(Cc2ccccc2)C3)CC1	2%	-11	7.9µM*	8%
COc1cccc(CN2CCC3(CCC3OC)CC2)c1 (configuration not stated)	-4%	-10	i	-21%
COc1cc(C(=O)Nc2c(NCc3ccccc3)c3ccccc3oc2=O)ccc1OC(C)=O	·	·	i	·
COc1ccc(OCC2(C)COc3ccc(C(=O)N4CCN(C)C(=O)C4)cc3N2)cc1 (configuration not stated)	9%[87.6 µM]	-8	i	4%[87.6 µM]
COCc1nncn1C1CCN(C(=O)c2cc(F)cc(F)c2)CC1	7%	8	i	-30%
COCCNc1ncccc1-c1noc([C@@H]2CCCN2Cc2ccccc2OC)n1	-14%[87.6 µM]	20	?	-3%[87.6 µM]
Cc1nc(-c2ccccc2)n(Cc2cc(=O)n3ccccc3n2)c(=O)c1CCO	7%	11	22µM*	-10%
CN1Cc2ccc(NCc3ccccc3)nc2C(C)(C(=O)NCCOc2ccccc2)C1 (configuration not stated)	?	2	32µM*	43%[87.6 µM]
Cc1nnc(-c2cc(-c3cnn(C)c3)ccn2)n1Cc1ccccc1	-10%[87.6 µM]	-12	?	19%[87.6 µM]
COCCNc1ncccc1-c1noc([C@@H]2CCCN2C2CCN(C(C)=O)CC2)n1	5%[87.6 µM]	3	35µM*	15%[87.6 µM]
NC(=O)c1cccc2[nH]c([C@H]3CCN(Cc4cccc(Cl)c4)C3)nc12	-25%[87.6 µM]	14	35µM*	-2%[87.6 µM]
CC(C)c1noc(-c2cn(C3CCN(C(=O)Cc4ccc(F)cc4)C3)nn2)n1 (configuration not stated)	10%	3	i	9%
Fc1ccc2nc(CO[C@H]3CN(C4CCOCC4)C[C@H]3F)[nH]c2c1	4%[87.6 µM]	-4	?	7%[87.6 µM]
Cc1nn(CC(=O)NCCN2CCCCCC2)c(=O)c2nc(-c3ccccc3)sc12	-2%	24	20µM*	23%
O=c1ncn(Cc2ccccc2)c2ccc(-c3ccccc3)nc12	-5%[87.6 µM]	3	35µM*	46%[87.6 µM]
O=c1cc(-c2cnccn2)oc2c(Nc3ccccn3)nccc12	-6%[87.6 µM]	-10	40µM*	39%[87.6 µM]
COc1ccc(C(=O)N2CCCN(c3nnc4ccccn34)CC2)cc1F	?	6	25µM*	-19%
CNC(=O)c1cc(C2CC2)nc2c1c(C1CCCN(C(=O)c3cccc(Cl)c3)C1)nn2C (configuration not stated)	·	0	·	·
O=C(N[C@@H]1CCOC[C@H]1O)c1cnn2cc(CCO)cnc12	5%	-8	28µM*	-19%
O=S(=O)(NCc1ccc(Cl)cc1)c1ccc(N2CCCCS2(=O)=O)cc1	9%	20	i	?
CC(C)C(=O)Nc1ccc(C2(C(=O)N3CCCCC3)CCCCC2)cc1	-10%	-3	i	2%
